Reference: PubChem BioAssay (NCI)
Where “and” joins values, the source holds several entries; their conditions need not be identical. Equal entries are not always repeated. The panel holds about 83,000 compounds, 20% with a hit somewhere; the sample as a whole holds those more often.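 Percent growth is the endpoint: 0 to 100 indicates growth inhibition (40 means 60% inhibition), 0 means no net growth, and negative values indicate cell death.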 Calls of active or inactive are those of the source. The calls were made as follows: active = growth percent below 10; inactive = the rest.

System: HL-60(TB) leukemia
Test: NCI-60 one-dose screen, 48 h (100 = growth as untreated, 0 = no growth, -100 = all killed)
Conditions: 10 µM unless noted

Structure (SMILES)	growth
Nc1ccccc1SC(CC(=O)c1ccccc1)c1c(Cl)cccc1Cl (stereo not given)	54.8% (inactive)
O=C(O)COCC(=O)O	102% (inactive)
O=C(Nc1ccc(Oc2ccc(NC(=O)Nc3ccc([N+](=O)[O-])cc3)cc2)cc1)Nc1ccc([N+](=O)[O-])cc1	-32.6% (active)
CNC(=S)Sc1ccc([N+](=O)[O-])cc1[N+](=O)[O-]	-14.6% (active)
COc1ccc(-n2nnc(C(=O)NCCc3c[nH]c4ccc(F)cc34)c2C)cc1	86.9% (inactive)
COC(=O)[C@]1(C)CCC[C@]2(C)[C@H]3C[C@H]4C(C(C)C)=C[C@]3(CC[C@H]21)[C@H]1[C@@H]4[C@@H](OCCC#N)CC[C@@H]1OCCC#N	2.28% (active)
CCOC(=O)c1c(SC)nn(-c2cc(=O)[nH]c3ccc(Br)cc23)c1N	103% (inactive)
N#Cc1ccc(/C=C/C(=O)c2ccccc2)cc1	-15.6% (active) and 17.7% (inactive)
COc1nc2c(cc1S(=O)(=O)c1ccccc1)CCc1c-2cnn1-c1ccccc1Cl	39.9% (inactive)
Cn1c(-c2ccc(Br)cc2)c(O)c(=O)c2c(F)cccc21	122% (inactive)
Cc1cc(C)c2c(-c3nnc(N)s3)cc(=O)oc2c1	98% (inactive)
N#CCCN(CCO)c1ccccc1	89.9% (inactive)
CCS(=O)(=O)CCCl	99.8% (inactive)
COc1ccc(Nc2cc(Cl)ccc2C(=O)O)cn1	96.3% (inactive)
O=C1C2=C(C(=O)c3ccccc31)C(O)(S(=O)(=O)O)C(O)(S(=O)(=O)O)C1N=CC=CC21 (stereo not given)	28.7% (inactive) and 31.4% (inactive)
O=C1c2ccccc2C(=O)c2c1oc1c2c(=O)[nH]c2ccc(Cl)cc21	94.5% (inactive)
CC(=Nc1ccccc1)C1=C(O)C(Cc2ccc(O)cc2)NC1=O (stereo not given)	-51.5% (active)
CCCCCC(/C=N\NC(=S)N/N=C/C(=C/c1ccccc1)CCCCC)=C\c1ccccc1	68.8% (inactive)
C=C(CNCCc1ccc(O)cc1)[C@@H]1CC[C@]2(CO)CC[C@]3(C)[C@H](CC[C@@H]4[C@@]5(C)CCC(NCCO)C(C)(C)[C@@H]5CC[C@]43C)[C@@H]12 (stereo not given in full)	-46.4% (active)
Cc1ccc(-n2c(=S)[nH]c3sc4c(c3c2=O)CCC(=O)C4)cc1	4.93% (active)

Structure (SMILES)	growth
Cc1ccc(S(=O)(=O)Nc2nc3ccccc3nc2Nc2ccc3nsnc3c2)cc1	45.4% (inactive) and 37.2% (inactive)
Cc1ccc2c3c(c(=O)[nH]c2c1)C1(C(C#N)=C(N)O3)c2cc(Br)ccc2-c2ccc(Br)cc21	83.7% (inactive)
C1=C(N2CCCC2)CCC1	56.7% (inactive)
Cc1ccc(Cl)cc1NC(=O)N(C)CCO	92% (inactive)
CC/C(=C(/c1ccc(Cl)cc1)c1ccc(OCCN2CCCC2)cc1)c1ccc(OC)cc1	65.1% (inactive)
CCC1=C[C@@H]2C[C@]3(C(=O)OC)c4[nH]c5ccccc5c4CC[N@+](CC(=O)Nc4cc5c(cc4OC)N(C)[C@H]4[C@@](O)(C(=O)OC)[C@H](OC(C)=O)[C@]6(CC)C=CCN7CC[C@]54[C@@H]76)(C2)[C@H]13	116% (inactive)
CC1CCN(S(=O)(=O)c2ccc(S(=O)(=O)N3CCCC(c4nc5c(nnn5Cc5cccc(Cl)c5)c(=O)[nH]4)C3)cc2)CC1 (stereo not given)	16.1% (inactive)
CCCCN(CCCC)CCCO	95.5% (inactive)
Cc1ccc(=O)[nH]n1	99.9% (inactive) and 102% (inactive)
COc1ccc(-c2csc(NC(=O)N3CCN(c4cc5c(cc4F)c(=O)c(C(=O)O)cn5C4CC4)CC3)n2)cc1	-11.6% (active)
CCN1CCN(C(=O)[C@]23CCC(C)(C)C[C@H]2C2=CC[C@@H]4[C@@]5(C)CC/C(=N/O)C(C)(C)[C@@H]5CC[C@@]4(C)[C@]2(C)CC3)CC1	-9.73% (active)
COc1ccc(C(=O)COc2ccc(/C=C3\Oc4ccc5ccccc5c4C3=O)cc2)cc1	87.3% (inactive)
Cc1nn(-c2ccc(Cl)cc2)c2ncnc(N/N=C/c3ccccc3O)c12	-4.93% (active) and 1.67% (active)
O=C(CCc1nnc2sc(COc3ccccc3)nn12)c1nc2ncccc2[nH]1	117% (inactive)
CC(=O)NCC(=O)N1[C@@H]2CC[C@H]1c1ccc(Nc3ncc(C(F)(F)F)c(NC4CCC4)n3)cc12	11.8% [2.5 µM] (inactive)
Clc1ccc(/C=N\N=c2\scc(-c3ccc(Cl)cc3)n2/N=C/c2ccc(Cl)cc2)cc1	84.5% (inactive)
O=C(NCCc1ccc(O)c(O)c1)C12CC3CC(CC(C3)C1)C2	57% (inactive)
N#CC1(Nc2ccc3c4c(cccc24)CC3)CCCCC1	72.2% (inactive)
COc1ccc2[nH]cc(/C=C3\C(=O)Nc4ccccc43)c2c1	-31.7% (active)
Cc1cc(O)c(C2=NN(c3ccc(S(N)(=O)=O)cc3)C(c3ccc(Cl)cc3)C2)c(C)c1Cl (stereo not given)	18.4% (inactive)
